The structures appear in SMILES notation. The panel holds about 83,000 compounds, 20% with a hit somewhere; the sample as a whole holds those more often.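 Growth was measured after 48 h exposure to one concentration of compound in 96-well plates. Values under 10 count as active.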 Activity calls are given as the source filed them.

This assay deals with MOLT-4 leukemia. Description: NCI-60 one-dose screen, 48 h (100 = growth as untreated, 0 = no growth, -100 = all killed). As to conditions: 10 µM unless noted.
Turning to `Cn1cc(-c2nc(N)nnc2-c2c[nH]c3ccc(Br)cc23)c2cccnc21`, the growth is 27.5% (inactive).
Turning to `O=C1c2c(c3c4cc(F)ccc4oc3c3[nH]c4ccc(Br)cc4c23)C(=O)N1O`, the growth is 7.83% (active).
Next, `CCCCNC(=S)Nc1ccc(OCc2nc3ccccc3[nH]2)cc1`: 35.2% (inactive).
Next, `COc1cc(-c2ccc(/C=N/NC(=O)c3[nH]c4ccc(Br)cc4c3-c3ccccc3)s2)cc(OC)c1OC`: 79.1% (inactive); `C=C1CC[C@@H]2[C@]3(C)COC(c4cn[nH]c4-c4ccc(C)cc4)O[C@@H]3CC[C@@]2(C)[C@@H]1C/C=C1/C(=O)OCC1O` (stereo partly drawn): 13.9% (inactive).
Under `COc1cc2c(c(OC)c1OC)C(=O)CC(c1cccc(NC(=O)c3cc(N)ccc3Cl)c1)O2` (stereo not drawn) stands 21.5% (inactive); under `COc1cc2c(c(OC)c1OC)C(=O)CC(c1cccc(NC(=O)c3cccc(NC(=O)[C@H](C)NC(=O)OC(C)(C)C)c3)c1)O2` (stereo partly drawn), 36.5% (inactive).
In the case of `C=C1CCC2C3(C)COC(c4cc(F)cc(F)c4)OC3CCC2(C)C1CC(O)C1=CCOC1=O` (stereo not drawn), the growth was 33.7% (inactive).
Take `O=C(/C=C/c1ccc(O)c(O)c1)NC1CCOC1O` (stereo not drawn): the growth was 96.3% (inactive).
Under `C/C(=N\N=C1/C(=O)Nc2ccc(Cl)cc21)c1ccc2c(c1)Nc1ccccc1S2` stands -1.18% (active); under `CC(C)CCNC(=O)N/C(N)=N/c1nc2ccccc2s1`, 29.6% (inactive).
Under `OCNc1ccc(-n2cnc3cc(-c4ccc(O)cc4)ccc32)cc1C(F)(F)F` stands 15% (inactive).
As to `C=C1CCC2C3(C)COC(c4ccc(F)cc4)OC3CCC2(C)C1C/C=C1/C(=O)OCC1O` (stereo not drawn), the growth is 8.65% (active).

Source of the values: PubChem BioAssay (NCI).
